Measured values: PubChem BioAssay (EPA / NIEHS)
Where “and” joins values, the source holds several entries; their conditions need not be identical. Identical values can stand only once. Records with an inconclusive call do not appear. Some compounds were tested as several samples or in several runs, with calls that do not always agree. Calls of active or inactive are those of the source. Rule for the calls, unless noted: active = hit-call score of the fitted dose curve at least 0.9, where 1 is the maximum; inconclusive = response in the unintended direction; inactive = score below 0.9.

What was measured:
[1] = biological target: human Norepinephrine Transporter (NET), SLC6A2 (gene 6530) (UniProt P23975); test: NVS_TR_hNET: NovaScreen (NVS) Transporter Assay for human Norepinephrine Transporter (NET) (AID 2283377);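 note: cell-free membrane protein extracted from CHO cells expressing human NET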;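 for AC50: displacement of radioligand from human NET seen as loss of scintillation signal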
Method in brief: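 In this cell-free binding screen, chemicals at 25 uM (duplicate) compete with a radioligand for CHO-derived human NET over 1 hour, with filter-based radiodetection.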

[2] = biological target: Retinoic acid receptor RXR-alpha (Homo sapiens) (UniProt P19793); test: OT_NURR1_NURR1RXRa_0480: Odyssey Thera (OT) 8-hour HEK293T Protein Complementation Assay for Nurr1/retinoid X receptor (RXR) (AID 2283385)
Method in brief: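 Read-out: fluorescence from protein-fragment complementation between Nurr1 and RXRα in human HEK293T cells, 8 h after dosing. DMSO served as negative control; increased signal counted as activity.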

[3] = biological target: Agonist Androgen Response Element (ARE), AR (gene 367) (UniProt P10275); test: OT_AR_ARELUC_AG_1440: Odyssey Thera (OT) 24-hour CHO-K1 Luciferase Assay for Agonist Androgen Response Element (ARE) (AID 2283379)
Method in brief: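 Luminescence increase above DMSO, read after a 24 h compound treatment of CHO-K1 cells expressing an androgen response element luciferase reporter, gives the single primary endpoint; concentration-response fitting used the positive direction.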

[4] = biological target: Estrogen receptor beta (Homo sapiens) (UniProt Q92731); test: OT_ER_ERbERb_1440: Odyssey Thera (OT) 24-hour HEK293T Protein-Complementation Assay for Estrogen Receptor-beta/-beta Homodimer (AID 2283380);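 note: fluorescence gain from ER beta LBD homodimer complementation read by laser scanning cytometry; scored as signal increase over DMSO baseline for both agonists and antagonists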
Method in brief: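 HEK293T cells stably expressing human ER-beta LBD (aa 310-547) PCA homodimer pair, dosed 24 h; formaldehyde-fixed, Draq5-stained. Readout: increase in nuclear (agonist) or nuclear plus cytoplasmic (antagonist) fluorescence intensity versus DMSO, gain-of-signal fitting.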

[5] = biological target: Estrogen receptor (Homo sapiens) (UniProt P03372); test: OT_ERa_GFPERaERE_0480: Odyssey Thera (OT) 8-hour HeLa Transcription Induction Assay for Estrogen Receptor (AID 2283381; active = hit-call score of the fitted dose curve at least 0.9, where 1 is the maximum; inactive = score below 0.9)
Method in brief: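 GFP-ERE reporter, HeLa, 8 h exposure. Readout: fluorescence microscopy, high-content image analysis. Fit direction positive vs DMSO negative control.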

[6] = biological target: Estrogen receptor (Homo sapiens) (UniProt P03372); test: OT_ERa_GFPERaERE_0120: Odyssey Thera (OT) 2-hour HeLa Transcription Induction Assay for Estrogen Receptor (AID 2283382)
Method in brief: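 Fluorescence microscopy read-out: inducible fluorescent protein reporter in HeLa cells, imaged 2 h post-dose. Signal increase over DMSO negative control fitted as single primary endpoint via high content image analysis.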

[7] = biological target: mouse Estrogen Receptor alpha (Era), Esr1 (gene 13982) (UniProt P19785); test: NVS_NR_mERa: NovaScreen (NVS) Nuclear Receptor Binding Assay for mouse Estrogen Receptor alpha (Era) (AID 2283378);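 note: hit means loss of bound radioligand signal relative to DMSO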
Method in brief: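 Test chemicals competed against a specific radioligand for binding to cell-free mouse Era. Duplicate wells at 25 uM were read 18 hours later by filter-based radiodetection, with loss of signal against DMSO scored as activity.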

[8] = biological target: Bile acid receptor (Homo sapiens) (UniProt Q96RI1); test: OT_FXR_FXRSRC1_0480: Odyssey Thera (OT) 8-hour HEK293T Protein-Complementation Assay for Farnesoid X receptor/SRC-1 Co-activator (AID 2283383)
Method in brief: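 Fluorescence intensity read-out, 8 h post-dose, HEK293T protein-fragment complementation; FXR bait and SRC-1 prey each linked to reporter fragments. Activity scored as signal increase over DMSO negative control.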

[9] = biological target: Bile acid receptor (Homo sapiens) (UniProt Q96RI1); test: OT_FXR_FXRSRC1_1440: Odyssey Thera (OT) 24-hour HEK293T Protein-Complementation Assay for Farnesoid X receptor/SRC-1 Co-activator (AID 2283384)
Method in brief: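 Fluorescence readout, 24 h post-dose, HEK293T; FXR and SRC-1 fused to complementary reporter fragments, association reconstitutes signal. Positive-direction fit vs DMSO baseline.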

[10] = biological target: rat Serotonin Transporter (SERT), Slc6a4 (gene 25553) (UniProt P31652); test: NVS_TR_rSERT: NovaScreen (NVS) Transporter Assay for rat Serotonin Transporter (SERT) (AID 2283375)
Method in brief: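 Steps: rat forebrain membranes dosed with chemical (25 uM duplicate primary; concentration series for actives); 1 h incubation; labelled ligand bound, filtered, counted by scintillation. Activity scored as signal loss vs DMSO.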

Chain of Bile acid receptor (Homo sapiens) (Q96RI1 whole entry, looked up, the tested form may be a part): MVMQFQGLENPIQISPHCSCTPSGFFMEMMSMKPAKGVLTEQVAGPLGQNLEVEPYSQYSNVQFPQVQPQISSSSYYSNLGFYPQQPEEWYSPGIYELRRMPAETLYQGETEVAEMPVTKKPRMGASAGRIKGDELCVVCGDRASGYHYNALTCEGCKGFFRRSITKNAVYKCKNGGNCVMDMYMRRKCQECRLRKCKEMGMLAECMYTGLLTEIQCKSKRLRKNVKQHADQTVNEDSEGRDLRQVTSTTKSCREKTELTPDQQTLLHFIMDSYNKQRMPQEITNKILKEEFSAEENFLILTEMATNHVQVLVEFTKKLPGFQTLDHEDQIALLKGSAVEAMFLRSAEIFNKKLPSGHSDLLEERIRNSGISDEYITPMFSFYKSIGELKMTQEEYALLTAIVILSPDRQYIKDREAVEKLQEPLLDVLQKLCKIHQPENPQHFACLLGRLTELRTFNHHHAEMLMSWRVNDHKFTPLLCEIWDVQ
Chain of rat Serotonin Transporter (SERT), Slc6a4 (gene 25553) (P31652 whole entry, looked up): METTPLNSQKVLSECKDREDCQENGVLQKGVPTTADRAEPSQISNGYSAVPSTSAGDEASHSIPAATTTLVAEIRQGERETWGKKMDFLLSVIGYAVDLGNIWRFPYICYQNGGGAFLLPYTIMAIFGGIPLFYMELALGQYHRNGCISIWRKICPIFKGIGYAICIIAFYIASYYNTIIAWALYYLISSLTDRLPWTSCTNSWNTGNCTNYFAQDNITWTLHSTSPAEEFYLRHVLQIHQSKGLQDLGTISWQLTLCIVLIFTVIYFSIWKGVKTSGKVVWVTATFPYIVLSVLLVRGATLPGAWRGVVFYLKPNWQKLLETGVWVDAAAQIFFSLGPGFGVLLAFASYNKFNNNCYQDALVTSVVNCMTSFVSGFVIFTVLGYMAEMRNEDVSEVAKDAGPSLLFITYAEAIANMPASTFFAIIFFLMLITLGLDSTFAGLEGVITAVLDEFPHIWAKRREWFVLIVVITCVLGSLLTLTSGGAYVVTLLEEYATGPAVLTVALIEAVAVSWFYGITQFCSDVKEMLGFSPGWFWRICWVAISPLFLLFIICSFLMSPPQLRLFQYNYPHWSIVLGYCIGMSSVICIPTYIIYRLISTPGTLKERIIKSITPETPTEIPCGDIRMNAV
Chain of human Norepinephrine Transporter (NET), SLC6A2 (gene 6530) (P23975 whole entry, looked up): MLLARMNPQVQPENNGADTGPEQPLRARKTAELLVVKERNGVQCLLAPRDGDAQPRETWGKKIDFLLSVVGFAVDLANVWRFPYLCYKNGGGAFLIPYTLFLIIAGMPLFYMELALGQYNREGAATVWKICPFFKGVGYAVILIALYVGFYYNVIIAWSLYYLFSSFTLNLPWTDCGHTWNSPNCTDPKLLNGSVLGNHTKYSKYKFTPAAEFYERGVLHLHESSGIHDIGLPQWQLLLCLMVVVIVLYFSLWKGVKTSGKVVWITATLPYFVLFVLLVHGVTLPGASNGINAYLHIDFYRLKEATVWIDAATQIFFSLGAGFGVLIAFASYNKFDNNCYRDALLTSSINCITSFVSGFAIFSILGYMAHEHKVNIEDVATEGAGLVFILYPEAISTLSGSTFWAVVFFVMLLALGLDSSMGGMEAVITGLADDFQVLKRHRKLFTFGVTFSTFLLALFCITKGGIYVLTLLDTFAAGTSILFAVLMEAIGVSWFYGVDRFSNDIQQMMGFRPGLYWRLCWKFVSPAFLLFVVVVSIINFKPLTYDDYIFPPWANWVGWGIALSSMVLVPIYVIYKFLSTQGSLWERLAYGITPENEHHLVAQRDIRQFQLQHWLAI
Chain of Retinoic acid receptor RXR-alpha (Homo sapiens) (P19793 whole entry, looked up, the tested form may be a part): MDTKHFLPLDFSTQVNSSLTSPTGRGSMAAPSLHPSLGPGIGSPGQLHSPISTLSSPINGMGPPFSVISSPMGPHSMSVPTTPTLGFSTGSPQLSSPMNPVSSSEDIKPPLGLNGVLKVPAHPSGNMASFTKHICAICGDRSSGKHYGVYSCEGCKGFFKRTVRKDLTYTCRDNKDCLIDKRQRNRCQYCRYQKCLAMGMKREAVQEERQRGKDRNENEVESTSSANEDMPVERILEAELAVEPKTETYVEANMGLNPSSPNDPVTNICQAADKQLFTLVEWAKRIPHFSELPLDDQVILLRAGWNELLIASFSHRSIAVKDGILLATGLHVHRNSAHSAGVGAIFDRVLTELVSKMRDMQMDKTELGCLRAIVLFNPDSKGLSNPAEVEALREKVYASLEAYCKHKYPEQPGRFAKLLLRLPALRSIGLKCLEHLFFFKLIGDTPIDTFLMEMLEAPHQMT
Chain of Agonist Androgen Response Element (ARE), AR (gene 367) (P10275 whole entry, looked up): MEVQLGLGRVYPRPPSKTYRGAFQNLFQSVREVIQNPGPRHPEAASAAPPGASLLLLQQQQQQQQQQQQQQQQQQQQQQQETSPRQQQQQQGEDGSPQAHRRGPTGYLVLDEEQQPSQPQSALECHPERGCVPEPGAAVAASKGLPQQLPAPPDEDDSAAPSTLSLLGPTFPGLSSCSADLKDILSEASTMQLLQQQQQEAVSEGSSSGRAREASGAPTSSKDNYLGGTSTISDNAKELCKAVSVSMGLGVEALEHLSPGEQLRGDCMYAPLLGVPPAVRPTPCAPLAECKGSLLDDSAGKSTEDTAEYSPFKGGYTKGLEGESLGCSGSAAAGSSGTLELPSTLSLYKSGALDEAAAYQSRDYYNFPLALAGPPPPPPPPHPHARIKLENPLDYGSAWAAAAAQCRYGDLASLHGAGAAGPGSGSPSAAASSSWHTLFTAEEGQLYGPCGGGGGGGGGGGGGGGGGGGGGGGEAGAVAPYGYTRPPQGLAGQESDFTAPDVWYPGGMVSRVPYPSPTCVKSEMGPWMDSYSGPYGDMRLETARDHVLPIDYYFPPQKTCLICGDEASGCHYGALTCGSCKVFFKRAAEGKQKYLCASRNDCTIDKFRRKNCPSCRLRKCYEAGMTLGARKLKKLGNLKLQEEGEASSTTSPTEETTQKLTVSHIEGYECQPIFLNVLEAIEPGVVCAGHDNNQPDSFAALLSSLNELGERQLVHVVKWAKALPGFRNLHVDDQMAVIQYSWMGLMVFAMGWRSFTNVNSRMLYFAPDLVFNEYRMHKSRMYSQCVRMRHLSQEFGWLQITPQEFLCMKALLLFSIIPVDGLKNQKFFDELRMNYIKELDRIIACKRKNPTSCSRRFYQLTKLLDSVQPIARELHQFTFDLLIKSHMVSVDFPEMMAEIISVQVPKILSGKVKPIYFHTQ
Chain of mouse Estrogen Receptor alpha (Era), Esr1 (gene 13982) (P19785 whole entry, looked up): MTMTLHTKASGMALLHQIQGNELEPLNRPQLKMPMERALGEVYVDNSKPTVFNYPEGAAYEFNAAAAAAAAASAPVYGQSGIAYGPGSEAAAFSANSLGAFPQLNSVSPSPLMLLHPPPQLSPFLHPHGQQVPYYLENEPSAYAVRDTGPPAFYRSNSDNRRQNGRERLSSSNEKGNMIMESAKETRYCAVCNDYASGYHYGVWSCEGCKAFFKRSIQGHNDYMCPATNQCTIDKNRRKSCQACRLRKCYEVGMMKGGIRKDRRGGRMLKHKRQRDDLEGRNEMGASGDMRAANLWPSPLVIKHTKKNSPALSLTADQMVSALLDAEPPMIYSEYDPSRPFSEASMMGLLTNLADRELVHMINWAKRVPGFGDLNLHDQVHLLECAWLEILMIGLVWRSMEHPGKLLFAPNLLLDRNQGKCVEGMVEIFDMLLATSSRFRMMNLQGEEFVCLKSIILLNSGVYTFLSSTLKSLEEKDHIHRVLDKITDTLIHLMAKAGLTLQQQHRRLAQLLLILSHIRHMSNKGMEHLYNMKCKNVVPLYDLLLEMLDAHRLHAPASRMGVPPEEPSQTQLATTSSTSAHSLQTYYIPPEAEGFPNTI
Chain of Estrogen receptor (Homo sapiens) (P03372 whole entry, looked up): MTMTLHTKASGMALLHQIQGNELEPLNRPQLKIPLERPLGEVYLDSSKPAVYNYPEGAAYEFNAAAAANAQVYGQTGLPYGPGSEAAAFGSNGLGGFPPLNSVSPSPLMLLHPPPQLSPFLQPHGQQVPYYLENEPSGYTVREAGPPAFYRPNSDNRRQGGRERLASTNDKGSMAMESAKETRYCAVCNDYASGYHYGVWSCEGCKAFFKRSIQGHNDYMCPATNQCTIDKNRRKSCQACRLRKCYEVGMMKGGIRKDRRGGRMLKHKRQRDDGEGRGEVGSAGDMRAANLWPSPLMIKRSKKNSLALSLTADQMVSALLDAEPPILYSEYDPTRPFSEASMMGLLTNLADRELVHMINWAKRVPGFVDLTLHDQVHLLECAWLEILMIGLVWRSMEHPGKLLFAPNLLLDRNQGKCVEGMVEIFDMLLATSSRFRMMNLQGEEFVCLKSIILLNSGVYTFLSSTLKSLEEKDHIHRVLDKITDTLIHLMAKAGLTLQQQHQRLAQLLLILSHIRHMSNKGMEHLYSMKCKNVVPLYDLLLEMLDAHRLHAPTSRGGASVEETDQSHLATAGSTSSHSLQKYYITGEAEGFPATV
Chain of Estrogen receptor beta (Homo sapiens) (Q92731 whole entry, looked up, the tested form may be a part): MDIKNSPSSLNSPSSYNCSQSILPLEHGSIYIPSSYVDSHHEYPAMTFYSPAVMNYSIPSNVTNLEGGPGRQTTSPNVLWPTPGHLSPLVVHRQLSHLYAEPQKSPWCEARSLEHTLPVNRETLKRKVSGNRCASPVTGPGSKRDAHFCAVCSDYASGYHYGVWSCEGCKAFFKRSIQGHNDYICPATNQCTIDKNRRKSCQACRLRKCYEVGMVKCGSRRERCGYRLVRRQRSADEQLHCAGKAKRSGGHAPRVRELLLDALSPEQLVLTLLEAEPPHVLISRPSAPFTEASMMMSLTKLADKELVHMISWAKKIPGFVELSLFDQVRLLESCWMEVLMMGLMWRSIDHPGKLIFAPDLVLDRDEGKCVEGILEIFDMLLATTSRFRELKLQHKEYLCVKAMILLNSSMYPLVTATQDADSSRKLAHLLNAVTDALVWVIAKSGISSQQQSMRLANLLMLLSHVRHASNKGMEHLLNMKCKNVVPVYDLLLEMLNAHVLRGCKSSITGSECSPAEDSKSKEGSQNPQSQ

For `CC(C)NCC(O)c1ccc(O)c(O)c1` (configuration not stated), the outcome [1] was “inactive” and the AC50 [2] was 0.03 µM (active).

For `CCC(C)N(C)C(=O)c1cc2ccccc2c(-c2ccccc2Cl)n1` (configuration not stated), the AC50 [1] was 6.81 µM (active), the outcome [3] was “inactive” and the outcome [4] was “inactive”. The outcome [5] was “inactive”, the outcome [6] was “inactive” and the outcome [2] was “inactive”.

With `CCCCC(CC)COC(=O)CCCCCCCC(=O)OCC(CC)CCCC` (configuration not stated) the outcome [7] was “inactive”, the outcome [8] was “inactive” and the outcome [2] was “inactive”.

With `Cc1cc(Cc2ccc(N)c(C)c2)ccc1N` the AC50 [1] was 6.22 µM (active), the AC50 [8] was 50 µM (active) and the AC50 [9] was 66.7 µM (active). The outcome [2] was “inactive”.

For `Cc1ccc(-c2cc(C(F)(F)F)nn2-c2ccc(S(N)(=O)=O)cc2)cc1`, the AC50 [1] was 6.38 µM (active), the outcome [7] was “inactive” and the outcome [3] was “inactive”. For the same compound, the outcome [5] was “inactive” and the outcome [6] was “inactive”.

With `NC(=Nc1ccccc1)Nc1ccccc1` the outcome [1] was “inactive”, the outcome [5] was “inactive” and the outcome [6] was “inactive”. For the same compound, the outcome [8] was “inactive”, the outcome [9] was “inactive” and the AC50 [2] was 5.14 µM (active) and 12.2 µM (active).

`CN(C)C(=O)NC1(c2ccccc2)CCN(CC[C@@]2(c3ccc(F)c(F)c3)CN(C(=O)c3ccccc3)CCO2)CC1` was tested, and the outcome [1] was “inactive”, the outcome [8] was “inactive” and the outcome [9] was “inactive”. The outcome [2] was “inactive”.

`CSc1ccc(Oc2ccc(S(N)(=O)=O)cc2CN(C)C)cc1C` was tested, and the AC50 [10] was 0.00229 µM (active), the AC50 [1] was 4.12 µM (active) and the outcome [7] was “inactive”. The outcome [3] was “inactive”, the outcome [4] was “inactive” and the outcome [5] was “inactive”. For the same compound, the outcome [6] was “inactive”, the outcome [8] was “inactive” and the AC50 [9] was 26.5 µM (active). For the same compound, the AC50 [2] was 50 µM (active) and the outcome [2] was “inactive”.

For `CCN(CC)CCOc1ccc(C(=C(Cl)c2ccccc2)c2ccccc2)cc1`, the AC50 [10] was 7.45 µM (active), the outcome [3] was “inactive” and the AC50 [2] was 9.55 µM (active).

With `COC(=O)[C@H]1[C@H]2C[C@@H]3c4[nH]c5cc(OC)ccc5c4CCN3C[C@H]2C[C@@H](OC(=O)c2cc(OC)c(OC)c(OC)c2)[C@@H]1OC` the AC50 [1] was 5.72 µM (active) and the AC50 [2] was 16.6 µM (active) and 22.4 µM (active).

With `COc1ccc(OC(F)(F)F)cc1CN[C@H]1CCCN[C@H]1c1ccccc1` the AC50 [10] was 11.7 µM (active), the AC50 [1] was 11.1 µM (active) and the outcome [4] was “inactive”. The AC50 [5] was 85.4 µM (active), the AC50 [6] was 75.7 µM (active) and the AC50 [8] was 11.3 µM (active).

With `O=C(O)CN(CC(=O)O)CC(=O)O` the outcome [1] was “inactive”, the outcome [5] was “inactive” and the outcome [6] was “inactive”. For the same compound, the outcome [8] was “inactive” and the outcome [2] was “inactive”.

With `CC(C)OC(=O)C(C)(C)Oc1ccc(C(=O)c2ccc(Cl)cc2)cc1` the outcome [7] was “inactive”, the outcome [4] was “inactive” and the outcome [5] was “inactive”. The outcome [6] was “inactive”, the AC50 [8] was 12.8 µM (active) and the AC50 [9] was 7.72 µM (active). The outcome [2] was “inactive”.

For `CCc1cc(C2=C(C(=O)O)N(c3ccccc3C(F)(F)F)S(=O)(=O)c3ccccc32)cc2c1OCO2`, the outcome [1] was “inactive”.

`CN(C)CCCN1c2ccccc2Sc2ccc(Cl)cc21` was tested, and the AC50 [10] was 2.55 µM (active).

For `Cn1cnc2c1c(=O)[nH]c(=O)n2C`, the AC50 [10] was 2.36 µM (active), the outcome [8] was “inactive” and the outcome [9] was “inactive”. For the same compound, the outcome [2] was “inactive”.

With `Nc1nc(=S)c2[nH]cnc2[nH]1` the outcome [1] was “inactive”, the outcome [3] was “inactive” and the outcome [5] was “inactive”. The outcome [6] was “inactive” and the outcome [2] was “inactive”.

`CCCCCCCCCCCCCCOS(=O)(=O)O` was tested, and the AC50 [1] was 37.7 µM (active), the AC50 [5] was 92.3 µM (active) and the outcome [6] was “inactive”. The AC50 [2] was 79.4 µM (active) and the outcome [2] was “inactive”.

In the case of `CC(=O)[C@@]1(O)CC[C@H]2[C@@H]3CCC4=CC(=O)CC[C@]4(C)[C@H]3CC[C@@]21C`, the AC50 [7] is reported as 10.1 µM (active), the outcome [7] is reported as “inactive” and the outcome [2] is reported as “inactive”.

`Cc1c(C)c2c(c(C)c1O)CCC(C)(COc1ccc(CC3SC(=O)NC3=O)cc1)O2` (configuration not stated) was tested, and the outcome [3] was “inactive”, the outcome [4] was “inactive” and the outcome [5] was “inactive”. For the same compound, the outcome [6] was “inactive”, the AC50 [8] was 20 µM (active) and the AC50 [9] was 18.2 µM (active). The AC50 [2] was 67.9 µM (active) and 76 µM (active).

In the case of `Cc1cc(SC2=C(O)C[C@@](CCc3ccc(N)cc3)(C(C)C)OC2=O)c(C(C)(C)C)cc1CO`, the outcome [10] is reported as “inactive”, the outcome [3] is reported as “inactive” and the outcome [8] is reported as “inactive”. For the same compound, the outcome [9] was “inactive” and the outcome [2] was “inactive”.

For `O=Cc1ccccc1C=O`, the AC50 [1] was 7.28 µM (active), the outcome [3] was “inactive” and the outcome [5] was “inactive”. For the same compound, the outcome [6] was “inactive”.

In the case of `S=c1[nH]c2ccccc2s1`, the AC50 [1] is reported as 13.6 µM (active), the outcome [8] is reported as “inactive” and the outcome [9] is reported as “inactive”.

In the case of `OCC(CO)n1cnc(-c2ccc(F)cc2)c1-c1ccnc(Oc2ccccc2)n1`, the outcome [7] is reported as “inactive”, the outcome [5] is reported as “inactive” and the outcome [6] is reported as “inactive”. The outcome [2] was “inactive”.

`CCc1nc(N)nc(N)c1-c1ccc(Cl)cc1` was tested, and the AC50 [10] was 9.78 µM (active), the AC50 [1] was 2.23 µM (active) and the outcome [5] was “inactive”. The outcome [6] was “inactive”, the outcome [8] was “inactive” and the outcome [9] was “inactive”. For the same compound, the outcome [2] was “inactive”.

For `CN(C)C(=O)NC1(c2ccccc2)CCN(CCC[C@]2(c3ccc(Cl)c(Cl)c3)CCCN(C(=O)c3ccccc3)C2)CC1`, the AC50 [1] was 0.124 µM (active), the outcome [7] was “inactive” and the outcome [4] was “inactive”. The outcome [5] was “inactive”, the outcome [6] was “inactive” and the AC50 [8] was 15.9 µM (active). For the same compound, the outcome [9] was “inactive”, the AC50 [2] was 19.3 µM (active) and the outcome [2] was “inactive”.

`CC1=C(C)S(=O)(=O)CCS1(=O)=O` was tested, and the outcome [3] was “inactive”, the outcome [4] was “inactive” and the outcome [5] was “inactive”. For the same compound, the outcome [6] was “inactive” and the outcome [2] was “inactive”.
